About 79,000 compounds went through this panel and 15% of them were active in at least one assay; those are over-represented in the sample as a whole. Active and inactive are the calls of the source. Rule as the data show it: active = growth inhibition above about 70%; inactive = the rest.
Assays:
[1] = NCI Yeast Anticancer Drug Screen. Data for the wt2 strain (AID 169);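 also: 0% = growth of vehicle-treated yeast cultures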; conditions: S. cerevisiae wt2 strain growth inhibition, hits give high values
Outline: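 The panel's yeast strains carry defined changes in DNA repair or cell cycle genes. Each strain is grown with compound, and growth loss is scored relative to vehicle.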

[2] = NCI Yeast Anticancer Drug Screen. Data for the mlh1 strain (AID 171);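 also: 0% = growth of vehicle-treated control cultures of the same strain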; conditions: S. cerevisiae mlh1 strain growth inhibition, hits give high values
Outline: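 Inhibition values reflect reduced yeast growth in the presence of compound, referenced to vehicle controls, using a strain chosen for its alteration in DNA repair or cell cycle control.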

[3] = NCI Yeast Anticancer Drug Screen. Data for the sgs1 strain (AID 173);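 also: 0% = growth of vehicle-only control cultures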; conditions: S. cerevisiae sgs1 mutant, hits give high values
Outline: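 Vehicle-treated cultures served as reference for growth inhibition of a yeast strain altered in DNA damage repair or cell cycle control after compound exposure.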

[4] = NCI Yeast Anticancer Drug Screen. Data for the mlh1 rad18 strain (AID 175); conditions: S. cerevisiae mlh1 rad18 strain growth inhibition, hits give high values
Outline: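 Inhibition values reflect reduced growth of mutant yeast versus vehicle-treated controls following compound exposure; the mutations affect DNA damage repair.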

[5] = NCI Yeast Anticancer Drug Screen. Data for the rad18 strain (AID 177); conditions: S. cerevisiae rad18 mutant growth inhibition, hits give high values
Outline: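 Steps: expose repair-mutant yeast to compound; measure growth; express as inhibition relative to vehicle control.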

[6] = NCI Yeast Anticancer Drug Screen. Data for the rad52 strain (AID 147);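 also: 0% = growth of vehicle-treated control cultures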; conditions: S. cerevisiae rad52 mutant growth inhibition, hits give high values
Outline: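 Inhibition of yeast growth, referenced to vehicle controls, was the measured output for a strain with defective DNA damage repair.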

[7] = NCI Yeast Anticancer Drug Screen. Data for the wt1 strain (AID 149);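 also: 0% = growth of vehicle-treated wt1 cultures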; conditions: S. cerevisiae wt1 strain (SPY 50644) growth inhibition, hits give high values
Outline: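 Yeast wt1 strain exposed to compounds; growth inhibition measured relative to vehicle-treated controls.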

[8] = NCI Yeast Anticancer Drug Screen. Data for the rad50EPP+ strain (AID 151);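 also: 0% = growth of vehicle-treated control cultures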; conditions: S. cerevisiae rad50 mutant strain, hits give high values
Outline: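 Genetically defined yeast (rad50EPP+, DNA damage repair alteration) is grown with compound, and inhibition of growth is expressed relative to vehicle-treated controls.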

[9] = NCI Yeast Anticancer Drug Screen. Data for the mgt1 strain (AID 153); conditions: S. cerevisiae mgt1 mutant growth inhibition, hits give high values
Outline: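 In the mgt1 strain, test compounds were added and growth inhibition was determined relative to vehicle-treated controls.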

[10] = NCI Yeast Anticancer Drug Screen. Data for the rad50 strain (AID 155);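 also: 0% = growth of vehicle-only cultures of the same strain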; conditions: S. cerevisiae rad50 strain growth inhibition, hits give high values
Outline: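 Yeast carrying a defined DNA repair defect were exposed to test compounds, and growth was compared with vehicle-treated controls to give percent inhibition.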

[11] = NCI Yeast Anticancer Drug Screen. Data for the mec2-1 strain (AID 157); conditions: S. cerevisiae mec2-1 strain, hits give high values
Outline: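 Each compound was tested on mec2-1 yeast, a strain altered in DNA damage repair or cell cycle control. Growth inhibition is reported relative to vehicle.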

[12] = NCI Yeast Anticancer Drug Screen. Data for the rad14 strain (AID 159);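 also: 0% = growth of vehicle-treated control cultures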; conditions: S. cerevisiae rad14 strain growth inhibition, hits give high values
Outline: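 Yeast cells carrying a defined DNA-repair defect were exposed to compounds, and growth inhibition was calculated relative to vehicle-treated control cultures.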

[13] = NCI Yeast Anticancer Drug Screen. Data for the sgs1 mgt1 strain (AID 161);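 also: 0% = growth of cultures given vehicle only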; conditions: S. cerevisiae sgs1 mgt1 strain, hits give high values
Outline: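 Inhibition of yeast growth, normalised to vehicle-treated controls, is reported for a strain bearing genetic alterations in DNA damage repair.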

[14] = NCI Yeast Anticancer Drug Screen. Data for the CLN2oe strain (AID 163);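 also: 0% = growth of vehicle-only control cultures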; conditions: S. cerevisiae CLN2oe strain, hits give high values
Outline: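 First, the altered yeast strain was treated with each compound; second, its growth was measured; finally, inhibition was derived by comparison with vehicle controls.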

[15] = NCI Yeast Anticancer Drug Screen. Data for the cln2 rad14 strain (AID 165);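 also: 0% = growth equal to vehicle treated cultures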; conditions: S. cerevisiae cln2 rad14 strain, hits give high values
Outline: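 Test compounds were added to cln2 rad14 yeast cultures; inhibition of growth was then determined by comparison with vehicle treatment.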

[16] = NCI Yeast Anticancer Drug Screen. Data for the bub3 strain (AID 167); conditions: S. cerevisiae bub3 mutant strain, hits give high values
Outline: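 Compounds were applied to a genetically altered yeast strain carrying a cell-cycle control defect. Growth inhibition was scored against vehicle-treated controls.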

[17] = at 5.0 µM (retest, dose inferred, filed as 0.5)
[18] = at 50.0 µM (retest, dose inferred, filed as 5.0)

Measured: growth inhibition

Clc1cccc(C(Nc2nncs2)Nc2nncs2)c1Cl
active: [3]; at 100.0 µM 86% | [5]; at 100.0 µM 87%
inactive: [1]; at 1.2 µM -2% | [1]; at 3.7 µM 8% | [1]; at 11.0 µM 1% | [1]; at 33.0 µM 19% | [1]; at 100.0 µM 54% | [2]; at 1.2 µM -1% | [2]; at 3.7 µM 0% | [2]; at 11.0 µM 3% | [2]; at 33.0 µM 16% | [2]; at 100.0 µM 49% | [3]; at 1.2 µM -1% | [3]; at 3.7 µM 3% | [3]; at 11.0 µM 16% | [3]; at 33.0 µM 51% | [4]; [17] 3% | [4]; [18] 57% | [4]; at 50.0 µM 55.3% | [5]; at 1.2 µM -4% | [5]; at 3.7 µM 6% | [5]; at 11.0 µM 14% | [5]; at 33.0 µM 42%

Cc1c(Cl)ccc2c1S(=O)(=O)c1cccc(Cl)c1-2
inactive: [6]; at 1.2 µM 0% | [6]; at 3.7 µM 0% | [6]; at 11.0 µM -4% | [6]; at 33.0 µM -9% | [6]; at 100.0 µM -9% | [7]; at 1.2 µM -6% | [7]; at 3.7 µM -2% | [7]; at 11.0 µM -1% | [7]; at 33.0 µM -15% | [7]; at 100.0 µM -1% | [8]; at 1.2 µM -12% | [8]; at 3.7 µM 12% | [8]; at 11.0 µM 7% | [8]; at 33.0 µM -37% | [8]; at 100.0 µM -17% | [9]; at 1.2 µM -2% | [9]; at 3.7 µM 1% | [9]; at 11.0 µM 9% | [9]; at 33.0 µM -5% | [9]; at 100.0 µM -8% | [10]; at 1.2 µM -22% | [10]; at 3.7 µM -9% | [10]; at 11.0 µM -30% | [10]; at 33.0 µM -17% | [10]; at 50.0 µM 20.8% | [10]; at 100.0 µM -3% | [11]; at 1.2 µM -24% | [11]; at 3.7 µM -31% | [11]; at 11.0 µM -32% | [11]; at 33.0 µM -28% | [11]; at 50.0 µM 29.5% | [11]; at 100.0 µM -32% | [12]; at 1.2 µM 2% | [12]; at 3.7 µM 6% | [12]; at 11.0 µM 2% | [12]; at 33.0 µM 5% | [12]; at 100.0 µM 5% | [13]; [17] -13% | [13]; [18] 28% | [13]; at 50.0 µM 20.9% | [14]; at 1.2 µM -5% | [14]; at 3.7 µM 6% | [14]; at 11.0 µM 8% | [14]; at 33.0 µM -4% | [14]; at 100.0 µM -18% | [15]; [17] 31% | [15]; [18] 28% | [15]; at 50.0 µM 0.75% | [16]; at 1.2 µM -27% | [16]; at 3.7 µM -13% | [16]; [17] 18% | [16]; at 11.0 µM 1% | [16]; at 33.0 µM -10% | [16]; [18] 51% | [16]; at 100.0 µM -18% | [1]; at 1.2 µM -10% | [1]; at 3.7 µM -9% | [1]; at 11.0 µM -12% | [1]; at 33.0 µM -12% | [1]; at 100.0 µM -25% | [2]; at 1.2 µM -3% | [2]; at 3.7 µM 2% | [2]; at 11.0 µM -5% | [2]; at 33.0 µM -8% | [2]; at 100.0 µM -2% | [3]; at 1.2 µM -10% | [3]; at 3.7 µM -19% | [3]; at 11.0 µM -18% | [3]; at 33.0 µM -13% | [3]; at 100.0 µM -24% | [4]; at 50.0 µM 37.2% | [5]; at 1.2 µM -18% | [5]; at 3.7 µM 2% | [5]; at 11.0 µM 6% | [5]; at 33.0 µM -1% | [5]; at 100.0 µM 7%
active: [10]; [17] 100% | [10]; [18] 100% | [11]; [17] 100% | [11]; [18] 100% | [16]; at 50.0 µM 81.3% | [4]; [17] 100% | [4]; [18] 100%

COc1cc(/C=C2\CCc3ccccc3C2=O)cc(OC)c1OC
inactive: [6]; at 1.2 µM 3% | [6]; at 3.7 µM -3% | [6]; at 11.0 µM 3% | [6]; at 33.0 µM 18% | [7]; at 1.2 µM 9% | [7]; at 3.7 µM 3% | [7]; at 11.0 µM -2% | [7]; at 33.0 µM 11% | [8]; at 1.2 µM 1% | [8]; at 3.7 µM 2% | [8]; at 11.0 µM 17% | [8]; at 33.0 µM 30% | [8]; at 100.0 µM 40% | [9]; at 1.2 µM -9% | [9]; at 3.7 µM -14% | [9]; at 11.0 µM -45% | [9]; at 33.0 µM 6% | [10]; at 1.2 µM 6% | [10]; at 3.7 µM -3% | [10]; [17] 15% | [10]; at 11.0 µM -17% | [10]; at 33.0 µM 26% | [10]; [18] 6% | [10]; at 50.0 µM 44.1% | [11]; at 1.2 µM -17% | [11]; at 3.7 µM 10% | [11]; [17] -11% | [11]; at 11.0 µM 1% | [11]; at 33.0 µM 22% | [11]; [18] 14% | [11]; at 50.0 µM 25.6% | [12]; at 1.2 µM -10% | [12]; at 3.7 µM -25% | [12]; at 11.0 µM -44% | [12]; at 33.0 µM -28% | [12]; at 100.0 µM 48% | [13]; [17] 5% | [13]; [18] 33% | [13]; at 50.0 µM 56.8% | [14]; at 1.2 µM 13% | [14]; at 3.7 µM -2% | [14]; at 11.0 µM 2% | [14]; at 33.0 µM 15% | [15]; [17] 2% | [15]; [18] 24% | [15]; at 50.0 µM 39.8% | [16]; at 1.2 µM -29% | [16]; at 3.7 µM -13% | [16]; [17] -3% | [16]; at 11.0 µM 32% | [1]; at 1.2 µM 2% | [1]; at 3.7 µM 0% | [1]; at 11.0 µM -10% | [1]; at 33.0 µM 13% | [2]; at 1.2 µM -3% | [2]; at 3.7 µM -7% | [2]; at 11.0 µM -11% | [2]; at 33.0 µM 21% | [3]; at 1.2 µM 16% | [3]; at 3.7 µM 17% | [3]; at 11.0 µM 24% | [3]; at 33.0 µM 61% | [4]; [17] -15% | [4]; [18] 0% | [4]; at 50.0 µM 33.5% | [5]; at 1.2 µM 5% | [5]; at 3.7 µM 8% | [5]; at 11.0 µM 7% | [5]; at 33.0 µM 35%
active: [6]; at 100.0 µM 70% | [7]; at 100.0 µM 76% | [9]; at 100.0 µM 73% | [10]; at 100.0 µM 72% | [11]; at 100.0 µM 73% | [14]; at 100.0 µM 74% | [16]; at 33.0 µM 76% | [16]; [18] 86% | [16]; at 50.0 µM 74.3% | [16]; at 100.0 µM 85% | [1]; at 100.0 µM 79% | [2]; at 100.0 µM 75% | [3]; at 100.0 µM 86% | [5]; at 100.0 µM 73%
